# Experimental data: PubChem BioAssay (EPA / NIEHS)
# Results filed as inconclusive are left out. Calls of active or inactive are those of the source. The calls were made as follows, unless noted: active = hit-call score of the fitted dose curve at least 0.9, where 1 is the maximum; inactive = score below 0.9.
# Columns and labels:
# [1] = molecular target: Bile acid receptor (Homo sapiens) (UniProt Q96RI1); experiment: ATG_FXR_TRANS: Attagene TRANS-FACTORIAL HepG2 Assay for Farnesoid X Receptor (FXR) (AID 2282979; active = hit-call score of the fitted dose curve at least 0.9, where 1 is the maximum;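 also: hits raise reporter mRNA above DMSO so AC50 marks FXR activation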); details: HepG2 Attagene TRANS FXR-GAL4 reporter transcription
# Summary of the method: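 Transient transfection of HepG2 with multiplexed GAL4-UAS reporter units; exogenous FXR-GAL4 chimera. Dose 24 h → TriZol RNA → oligo(dT) RT → PCR, 6-FAM primer extension, HpaI cut → CE. Gain vs DMSO.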
# [2] = molecular target: Oxysterols receptor LXR-beta (Homo sapiens) (UniProt P55055); experiment: ATG_LXRb_TRANS: Attagene TRANS-FACTORIAL HepG2 Assay for human Liver X Receptor beta (LXRb) (AID 2282981; active = hit-call score of the fitted dose curve at least 0.9, where 1 is the maximum); details: HepG2 Attagene TRANS GAL4-LXRb reporter, mRNA
# Summary of the method: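 Transient transfection HepG2 (multiplexed RTUs, GAL4-UAS); NR-Gal4 chimera; 24 h exposure; RNA → RT-PCR → 6-FAM primer extension → HpaI → CE; increase vs DMSO.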
# [3] = ATG_M_32_TRANS: Attagene TRANS-FACTORIAL HepG2 Assay for M32 Transcription Factor (Internal Marker) (AID 2282984; active = hit-call score of the fitted dose curve at least 0.9, where 1 is the maximum;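 also: transcript level of a background control reporter unit measured by RT-PCR and capillary electrophoresis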); details: HepG2 Attagene TRANS M32 internal marker reporter
# Summary of the method: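 Measures reporter mRNA induction in human HepG2 liver cells after 24 h chemical treatment. Transcripts from transiently transfected GAL4-UAS reporter units are amplified, fluorescently labelled and sized by capillary electrophoresis; gain of signal relative to DMSO.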
# [4] = molecular target: Nuclear receptor subfamily 4 group A member 2 (Homo sapiens) (UniProt P43354); experiment: ATG_NURR1_TRANS: Attagene TRANS-FACTORIAL HepG2 Assay for human Nuclear Receptor Related Protein 1 (NURR1) (AID 2282985; active = hit-call score of the fitted dose curve at least 0.9, where 1 is the maximum); details: HepG2 Attagene TRANS reporter, mRNA readout
# Summary of the method: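 Transient transfection of HepG2, human liver cells, with multiple GAL4-UAS reporter transcription units. Cells dosed 24 h, RNA isolated, reverse-transcribed, PCR-amplified, FAM-labelled, HpaI-digested, sized by capillary electrophoresis. DMSO served as negative control.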
# [5] = molecular target: Transcriptional activator Myb (Homo sapiens) (UniProt P10242); experiment: ATG_Myb_CIS: Attagene CIS-FACTORIAL HepG2 Assay for human Myeloblastosis (Myb) Proto-Oncogene Transcription Factor (AID 2282986); details: HepG2 Attagene CIS-FACTORIAL Myb reporter transcription; actives raise or lower the signal
# Summary of the method: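 After 24 h of compound dosing, total RNA from transfected HepG2 cells is reverse-transcribed and the reporter sequences amplified, labeled and separated by capillary electrophoresis. Values come from bidirectional fitting against DMSO.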
# [6] = molecular target: Nuclear respiratory factor 1 (Homo sapiens) (UniProt Q16656); experiment: ATG_NRF1_CIS: Attagene CIS-FACTORIAL HepG2 Assay for human Nuclear Respiratory Factor 1 (NRF1) Orphan Gene (AID 2282987); details: HepG2 NRF1 cis-element reporter, Attagene multiplex; actives raise or lower the signal
# Summary of the method: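 Measured: fluorescent reporter-specific RT-PCR products from transfected HepG2 cells, separated by capillary electrophoresis. Exposure lasted 24 h. Analysis used bidirectional curve fitting with DMSO as negative control.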
# [7] = ATG_NFI_CIS: Attagene CIS-FACTORIAL HepG2 Assay for human Nuclear Factor I (NFI) (AID 2282989); details: HepG2 cis-regulatory reporter, NFI response element transcription; actives raise or lower the signal
# Summary of the method: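 Transient MRTU transfection of HepG2 → 24 h chemical dosing → total RNA, oligo(dT) RT → PCR, 6-FAM primer extension, HpaI cut → capillary electrophoresis. Endpoint fitted bidirectionally relative to DMSO.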
# [8] = molecular target: Myc proto-oncogene protein (Homo sapiens) (UniProt P01106); experiment: ATG_Myc_CIS: Attagene CIS-FACTORIAL HepG2 Assay for human Myelocytomatosis (Myc) Proto-Oncogene Transcription Factor (AID 2282990); details: HepG2, Attagene cis-reporter transcription factor activity; actives raise or lower the signal
# Summary of the method: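 HepG2, transient MRTU transfection (cis promoters, endogenous TFs); 24 h dosing; TriZol RNA → oligo(dT) RT → PCR → 6-FAM primer extension → HpaI cut → CE. Bidirectional fit vs DMSO.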
# [9] = ATG_NRF2_ARE_CIS: Attagene CIS-FACTORIAL HepG2 Assay for human Nuclear Factor Erythroid 2 Related Factor 2 (NFR2) response to Antioxidant Response Elements (ARE) (AID 2282992); details: HepG2 Attagene ARE/NRF2 reporter, transcription factor activity; actives raise or lower the signal
# Summary of the method: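 Multiplexed reporter mRNA profiling in HepG2 after a 24 h chemical exposure. Curves fitted in both directions relative to DMSO negative control.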
# [10] = ATG_Oct_MLP_CIS: Attagene CIS-FACTORIAL HepG2 Assay for human Octamer-Binding Transcription Factor (Oct) (AID 2282993); details: HepG2 Attagene cis-factorial Oct reporter, mRNA; actives raise or lower the signal
# Summary of the method: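 Transient MRTU transfection of HepG2 → 24 h compound treatment → RNA isolation, reverse transcription, PCR → 6-FAM primer extension, HpaI digest → capillary electrophoresis. Activity fitted both directions against DMSO.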
# [11] = molecular target: Cellular tumor antigen p53 (Homo sapiens) (UniProt P04637); experiment: ATG_p53_CIS: Attagene CIS-FACTORIAL HepG2 Assay for human p53 Transcription Factor (AID 2282994); details: HepG2 p53 cis-element reporter, Attagene mRNA; actives raise or lower the signal
# Summary of the method: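 Multiplexed reporter mRNA assay in human HepG2 liver cells; cis-regulated units report endogenous factor activity. Values come from bidirectional curve fitting against DMSO negative control after 24 h treatment.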
# [12] = BSK_3C_TissueFactor: BioMAP Diversity Plus: 3C Assay for Tissue Factor Biomarker Activity (AID 2282997); details: BioMAP 3C HUVEC, tissue factor biomarker readout; actives raise or lower the signal
# Summary of the method: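 ELISA read-out of Tissue Factor levels on human umbilical vein endothelium collected 24 h after chemical dosing. Gain or loss of signal was fitted relative to DMSO.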
# [13] = BSK_3C_uPAR: BioMAP Diversity Plus: 3C Assay for Urokinase-type plasminogen activator receptor (uPAR) Biomarker Activity (AID 2282998); details: BioMAP 3C HUVEC, uPAR biomarker ELISA; actives raise or lower the signal
# Summary of the method: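 ELISA readout of uPAR on human vascular endothelium (umbilical vein primary cells), taken 24 h after chemical dosing. Increases and decreases are both fitted relative to DMSO vehicle.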
# [14] = BSK_3C_VCAM1: BioMAP Diversity Plus: 3C Assay for Vascular cell adhesion molecule 1 (VCAM1) Biomarker Activity (AID 2282999); details: BioMAP 3C HUVEC, VCAM1 ELISA, cytokine-stimulated; actives raise or lower the signal
# Summary of the method: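 Endothelial cells from human umbilical vein are treated with test chemical. At 24 h, VCAM-1 is measured by ELISA, and responses in either direction are fitted relative to DMSO.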
# [15] = BSK_4H_Eotaxin3: BioMAP Diversity Plus: 4H Assay for Eotaxin 3 Biomarker Activity (AID 2283000); details: primary human endothelial cells (HUVEC); actives raise or lower the signal;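 as to outcome: CCL26 protein level quantified by ELISA in parallel with SRB cytotoxicity check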
# Summary of the method: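 Chemicals were added to human umbilical vein endothelium cultures, and Eotaxin-3 was quantified by ELISA at 24 h. Values were derived by bidirectional fitting with DMSO serving as negative control and activity baseline.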
# [16] = molecular target: Oxysterols receptor LXR-alpha (Homo sapiens) (UniProt Q13133); experiment: ATG_LXRa_TRANS: Attagene TRANS-FACTORIAL HepG2 Assay for human Liver X Receptor alpha (LXRa) (AID 2282980; active = hit-call score of the fitted dose curve at least 0.9, where 1 is the maximum); details: HepG2 Attagene TRANS reporter, LXRa transactivation
# Summary of the method: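 Transfect HepG2 with GAL4-UAS multiplex reporter constructs (TRANS format, chimeric receptor-GAL4); treat 24 h; extract RNA, reverse-transcribe, PCR-amplify, FAM-label, HpaI-digest; resolve fragments by capillary electrophoresis. Upward response vs DMSO.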
# [17] = ATG_M_06_TRANS: Attagene TRANS-FACTORIAL HepG2 Assay for M06 Transcription Factor (Internal Marker) (AID 2282983; active = hit-call score of the fitted dose curve at least 0.9, where 1 is the maximum); details: HepG2 Attagene TRANS M06 internal marker reporter
# Summary of the method: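 Transfect HepG2 with MRTUs → dose compounds 24 h → isolate RNA, oligo(dT) RT → PCR with reporter primers → 6-FAM primer extension → HpaI digest → CE fragment analysis. Positive direction vs DMSO.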
# [18] = ATG_NF_kB_CIS: Attagene CIS-FACTORIAL HepG2 Assay for human Nuclear Factor Kappa B (NF-kB) (AID 2282991); details: HepG2 Attagene cis-factorial NF-kB reporter mRNA; actives raise or lower the signal
# Summary of the method: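 Fluorescence of labelled RT-PCR products separated by capillary electrophoresis gives reporter mRNA levels from transfected HepG2 cells exposed 24 h; values are fitted in both directions relative to DMSO.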
# [19] = molecular target: Glucocorticoid receptor (Homo sapiens) (UniProt P04150); experiment: ATG_GR_TRANS: Attagene TRANS-FACTORIAL HepG2 Assay for human Glucocorticoid Receptor (GR) (AID 2282978; active = hit-call score of the fitted dose curve at least 0.9, where 1 is the maximum;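 also: activators score as hits since higher reporter transcript over DMSO is fitted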); details: HepG2 Attagene TRANS GR reporter, mRNA transcription
# Summary of the method: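 After 24 h incubation with test chemical, transfected HepG2 cells were lysed for RNA; reporter cDNA was amplified, FAM-labelled, HpaI-digested and sized on a capillary analyser. Signal gain relative to DMSO was scored.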
# [20] = molecular target: Hepatocyte nuclear factor 4-alpha (Homo sapiens) (UniProt P41235); experiment: ATG_HNF4a_TRANS: Attagene TRANS-FACTORIAL HepG2 Assay for human Hepatocyte Nuclear Factor 4 alpha (HNF4a) (AID 2282982; active = hit-call score of the fitted dose curve at least 0.9, where 1 is the maximum); details: HepG2 HNF4a transactivation reporter, mRNA readout
# Summary of the method: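 Readout is fluorescent reporter-transcript fragments resolved by capillary electrophoresis after RT-PCR from HepG2 cells dosed for 24 h. Cells carried transfected GAL4-UAS reporter constructs measuring exogenous NR-GAL4 chimera activity; DMSO served as baseline.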
# Cellular tumor antigen p53 (Homo sapiens), sequence (P04637 whole entry, looked up): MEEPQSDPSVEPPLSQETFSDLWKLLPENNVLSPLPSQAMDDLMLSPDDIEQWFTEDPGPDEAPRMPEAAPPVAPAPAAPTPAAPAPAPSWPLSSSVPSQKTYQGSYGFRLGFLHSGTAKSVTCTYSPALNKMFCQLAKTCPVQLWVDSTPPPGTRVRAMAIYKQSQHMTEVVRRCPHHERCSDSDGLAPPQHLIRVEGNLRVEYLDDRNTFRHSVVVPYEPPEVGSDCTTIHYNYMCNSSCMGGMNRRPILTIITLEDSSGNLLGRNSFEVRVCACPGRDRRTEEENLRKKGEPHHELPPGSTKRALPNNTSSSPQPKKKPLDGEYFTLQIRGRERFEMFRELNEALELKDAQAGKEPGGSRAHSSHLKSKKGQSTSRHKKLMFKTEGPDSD
# Nuclear respiratory factor 1 (Homo sapiens), sequence (Q16656 whole entry, looked up): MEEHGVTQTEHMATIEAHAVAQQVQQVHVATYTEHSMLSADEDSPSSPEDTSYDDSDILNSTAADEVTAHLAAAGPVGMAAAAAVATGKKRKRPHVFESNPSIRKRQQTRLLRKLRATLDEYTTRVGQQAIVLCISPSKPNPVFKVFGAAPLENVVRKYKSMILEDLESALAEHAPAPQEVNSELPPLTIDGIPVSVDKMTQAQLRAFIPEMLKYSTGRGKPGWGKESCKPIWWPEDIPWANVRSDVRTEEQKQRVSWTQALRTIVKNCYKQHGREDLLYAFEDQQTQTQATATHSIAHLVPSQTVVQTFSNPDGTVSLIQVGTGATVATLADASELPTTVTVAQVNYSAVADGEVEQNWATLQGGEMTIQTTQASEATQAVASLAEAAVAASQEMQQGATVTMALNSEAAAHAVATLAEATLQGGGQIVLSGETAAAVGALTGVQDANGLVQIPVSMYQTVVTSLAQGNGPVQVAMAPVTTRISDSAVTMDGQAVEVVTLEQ
# Glucocorticoid receptor (Homo sapiens), sequence (P04150 whole entry, looked up): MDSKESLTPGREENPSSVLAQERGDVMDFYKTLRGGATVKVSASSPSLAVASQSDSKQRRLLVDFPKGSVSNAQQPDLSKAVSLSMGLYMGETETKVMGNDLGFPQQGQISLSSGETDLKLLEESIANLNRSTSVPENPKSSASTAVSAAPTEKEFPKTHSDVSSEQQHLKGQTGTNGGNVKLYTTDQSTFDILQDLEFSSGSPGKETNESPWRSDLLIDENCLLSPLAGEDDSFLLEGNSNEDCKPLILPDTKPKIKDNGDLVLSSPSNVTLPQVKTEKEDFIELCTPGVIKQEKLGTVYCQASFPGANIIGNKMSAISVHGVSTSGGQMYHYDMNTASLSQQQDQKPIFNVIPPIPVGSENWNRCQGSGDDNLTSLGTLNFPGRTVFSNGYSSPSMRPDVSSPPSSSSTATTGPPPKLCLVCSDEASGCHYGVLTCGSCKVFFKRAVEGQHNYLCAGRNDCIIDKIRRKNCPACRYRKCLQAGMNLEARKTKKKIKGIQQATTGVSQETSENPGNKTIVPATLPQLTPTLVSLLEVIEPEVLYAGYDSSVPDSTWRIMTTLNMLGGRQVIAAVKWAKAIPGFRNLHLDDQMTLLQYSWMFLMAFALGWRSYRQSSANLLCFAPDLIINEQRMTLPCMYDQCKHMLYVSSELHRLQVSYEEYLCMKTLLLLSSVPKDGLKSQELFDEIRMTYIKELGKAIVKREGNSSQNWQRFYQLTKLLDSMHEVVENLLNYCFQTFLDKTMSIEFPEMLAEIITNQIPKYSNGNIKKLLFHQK
# Nuclear receptor subfamily 4 group A member 2 (Homo sapiens), sequence (P43354 whole entry, looked up, the tested form may be a part): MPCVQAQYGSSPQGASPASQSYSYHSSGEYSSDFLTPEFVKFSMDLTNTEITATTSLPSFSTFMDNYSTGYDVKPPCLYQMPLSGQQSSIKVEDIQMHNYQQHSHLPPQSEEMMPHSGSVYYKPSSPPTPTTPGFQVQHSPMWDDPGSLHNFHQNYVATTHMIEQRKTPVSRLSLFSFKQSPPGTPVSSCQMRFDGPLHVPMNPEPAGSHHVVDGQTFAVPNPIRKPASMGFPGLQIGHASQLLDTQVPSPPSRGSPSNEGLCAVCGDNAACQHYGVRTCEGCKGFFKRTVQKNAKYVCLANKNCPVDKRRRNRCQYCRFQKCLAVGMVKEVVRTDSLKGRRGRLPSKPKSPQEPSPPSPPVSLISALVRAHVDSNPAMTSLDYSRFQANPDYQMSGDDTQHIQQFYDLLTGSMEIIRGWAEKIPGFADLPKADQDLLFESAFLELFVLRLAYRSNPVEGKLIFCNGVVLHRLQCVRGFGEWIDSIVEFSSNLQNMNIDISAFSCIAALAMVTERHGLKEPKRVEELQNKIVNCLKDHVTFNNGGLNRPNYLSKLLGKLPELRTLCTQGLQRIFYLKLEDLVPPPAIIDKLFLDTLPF
# Oxysterols receptor LXR-beta (Homo sapiens), sequence (P55055 whole entry, looked up, the tested form may be a part): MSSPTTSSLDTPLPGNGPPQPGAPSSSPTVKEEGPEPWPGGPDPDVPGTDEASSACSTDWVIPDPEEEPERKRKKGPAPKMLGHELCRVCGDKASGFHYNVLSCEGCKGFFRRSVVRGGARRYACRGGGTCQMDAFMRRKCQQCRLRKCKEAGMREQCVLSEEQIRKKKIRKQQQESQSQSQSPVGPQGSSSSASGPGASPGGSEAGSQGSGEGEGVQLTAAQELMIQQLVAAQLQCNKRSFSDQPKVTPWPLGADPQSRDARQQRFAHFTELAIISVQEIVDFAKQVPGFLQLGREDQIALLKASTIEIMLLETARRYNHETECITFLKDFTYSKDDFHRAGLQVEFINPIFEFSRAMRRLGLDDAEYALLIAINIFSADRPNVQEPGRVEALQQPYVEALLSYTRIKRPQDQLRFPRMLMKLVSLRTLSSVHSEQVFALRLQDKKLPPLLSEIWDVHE
# Transcriptional activator Myb (Homo sapiens), sequence (P10242 whole entry, looked up): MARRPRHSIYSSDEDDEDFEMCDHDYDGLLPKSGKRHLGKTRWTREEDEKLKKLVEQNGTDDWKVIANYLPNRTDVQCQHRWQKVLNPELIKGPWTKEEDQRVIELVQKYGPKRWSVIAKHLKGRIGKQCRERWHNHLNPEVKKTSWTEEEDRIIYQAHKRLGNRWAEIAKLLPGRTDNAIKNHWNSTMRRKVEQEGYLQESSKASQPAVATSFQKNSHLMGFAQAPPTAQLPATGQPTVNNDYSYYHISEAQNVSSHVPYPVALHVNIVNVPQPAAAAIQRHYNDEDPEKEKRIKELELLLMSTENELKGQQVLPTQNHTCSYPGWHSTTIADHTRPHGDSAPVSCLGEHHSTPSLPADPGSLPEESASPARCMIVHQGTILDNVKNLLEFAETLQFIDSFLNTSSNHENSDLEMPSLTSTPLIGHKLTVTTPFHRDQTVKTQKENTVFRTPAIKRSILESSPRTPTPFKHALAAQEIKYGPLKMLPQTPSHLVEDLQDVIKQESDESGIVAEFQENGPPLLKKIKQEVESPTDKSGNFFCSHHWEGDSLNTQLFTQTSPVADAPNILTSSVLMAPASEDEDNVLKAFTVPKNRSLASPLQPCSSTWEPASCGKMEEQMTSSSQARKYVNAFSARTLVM
# Myc proto-oncogene protein (Homo sapiens), sequence (P01106 whole entry, looked up): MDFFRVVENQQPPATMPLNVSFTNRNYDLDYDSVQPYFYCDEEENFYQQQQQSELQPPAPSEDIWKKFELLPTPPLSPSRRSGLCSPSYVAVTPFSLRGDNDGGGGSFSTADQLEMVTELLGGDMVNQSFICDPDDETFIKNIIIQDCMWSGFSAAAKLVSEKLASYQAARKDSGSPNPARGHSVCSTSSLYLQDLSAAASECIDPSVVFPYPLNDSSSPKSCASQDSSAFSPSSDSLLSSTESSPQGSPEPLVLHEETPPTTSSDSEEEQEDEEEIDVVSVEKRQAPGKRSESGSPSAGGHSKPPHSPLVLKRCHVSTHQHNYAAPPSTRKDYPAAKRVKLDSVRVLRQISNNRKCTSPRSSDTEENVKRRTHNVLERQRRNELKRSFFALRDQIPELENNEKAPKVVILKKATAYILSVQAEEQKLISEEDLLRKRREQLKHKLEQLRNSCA
# Oxysterols receptor LXR-alpha (Homo sapiens), sequence (Q13133 whole entry, looked up, the tested form may be a part): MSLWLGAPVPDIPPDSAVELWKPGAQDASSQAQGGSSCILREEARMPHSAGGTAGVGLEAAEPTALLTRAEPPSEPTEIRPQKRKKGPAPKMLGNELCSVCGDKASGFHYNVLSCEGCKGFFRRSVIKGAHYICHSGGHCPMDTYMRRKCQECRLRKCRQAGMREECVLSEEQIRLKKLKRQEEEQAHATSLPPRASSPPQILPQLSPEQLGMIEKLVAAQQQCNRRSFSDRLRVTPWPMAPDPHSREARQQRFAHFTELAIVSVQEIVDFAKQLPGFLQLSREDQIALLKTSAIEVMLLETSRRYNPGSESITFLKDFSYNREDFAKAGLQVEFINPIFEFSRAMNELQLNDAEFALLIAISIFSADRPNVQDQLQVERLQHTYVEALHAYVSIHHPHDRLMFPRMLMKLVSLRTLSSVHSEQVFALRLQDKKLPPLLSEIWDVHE
# Hepatocyte nuclear factor 4-alpha (Homo sapiens), sequence (P41235 whole entry, looked up, the tested form may be a part): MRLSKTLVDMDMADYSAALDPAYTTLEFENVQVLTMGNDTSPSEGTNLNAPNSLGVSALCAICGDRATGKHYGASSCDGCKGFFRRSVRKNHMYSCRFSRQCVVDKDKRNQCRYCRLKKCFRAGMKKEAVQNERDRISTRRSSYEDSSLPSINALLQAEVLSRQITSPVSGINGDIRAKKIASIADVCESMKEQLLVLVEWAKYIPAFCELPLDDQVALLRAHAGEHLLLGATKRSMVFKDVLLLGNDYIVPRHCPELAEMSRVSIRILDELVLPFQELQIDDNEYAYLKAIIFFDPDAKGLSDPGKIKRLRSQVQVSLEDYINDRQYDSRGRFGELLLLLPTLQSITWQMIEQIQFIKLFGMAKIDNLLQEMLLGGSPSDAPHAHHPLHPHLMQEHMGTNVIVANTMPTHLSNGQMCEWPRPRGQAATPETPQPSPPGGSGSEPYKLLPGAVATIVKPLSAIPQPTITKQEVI
compound,measurement,setting,value
CCCCCCCCCCCCCCCCOS(=O)(=O)O,outcome,[1],inactive
same,outcome,[2],inactive
same,outcome,[3],inactive
same,outcome,[4],inactive
same,outcome,[5],inactive
same,outcome,[6],inactive
same,AC50,[7],24.6 µM (active)
same,outcome,[8],inactive
same,AC50,[9],27.3 µM (active)
same,outcome,[10],inactive
same,AC50,[11],24.9 µM (active)
same,outcome,[12],inactive
same,outcome,[13],inactive
same,outcome,[14],inactive
same,outcome,[15],inactive
FC(F)C(F)(F)COCC1CO1 (stereo not given),outcome,[1],inactive
same,outcome,[16],inactive
same,outcome,[17],inactive
same,outcome,[3],inactive
same,outcome,[4],inactive
same,outcome,[5],inactive
same,outcome,[6],inactive
same,outcome,[7],inactive
same,outcome,[8],inactive
same,outcome,[18],inactive
same,outcome,[9],inactive
same,outcome,[10],inactive
same,outcome,[11],inactive
same,outcome,[12],inactive
same,outcome,[13],inactive
same,outcome,[14],inactive
same,outcome,[15],inactive
O=c1[nH]cnc2c1ncn2[C@H]1CC[C@@H](CO)O1,outcome,[19],inactive
same,outcome,[2],inactive
same,outcome,[17],inactive
same,outcome,[4],inactive
same,outcome,[5],inactive
same,outcome,[6],inactive
same,outcome,[7],inactive
same,outcome,[9],inactive
same,outcome,[10],inactive
same,outcome,[12],inactive
same,outcome,[13],inactive
same,outcome,[14],inactive
same,outcome,[15],inactive
O=C1CN(N=Cc2ccc([N+](=O)[O-])o2)C(=O)N1,outcome,[19],inactive
same,outcome,[17],inactive
same,outcome,[3],inactive
same,outcome,[5],inactive
same,outcome,[8],inactive
same,outcome,[10],inactive
same,outcome,[11],inactive
same,outcome,[12],inactive
same,outcome,[13],inactive
same,outcome,[14],inactive
same,outcome,[15],inactive
c1ccc(C(O[C@@H]2CCCN(CCc3ccc4c(c3)OCO4)C2)c2ccccc2)cc1,outcome,[19],inactive
same,outcome,[20],inactive
same,outcome,[17],inactive
same,outcome,[3],inactive
same,outcome,[4],inactive
same,outcome,[5],inactive
same,outcome,[6],inactive
same,outcome,[7],inactive
same,AC50,[10],23.3 µM (active)
same,AC50,[11],52.6 µM (active)
same,outcome,[12],inactive
same,AC50,[13],27.5 µM (active)
same,outcome,[14],inactive
same,outcome,[15],inactive
c1ccc2cc3ccccc3cc2c1,outcome,[19],inactive
same,outcome,[3],inactive
same,outcome,[5],inactive
same,outcome,[6],inactive
same,outcome,[7],inactive
same,outcome,[18],inactive
same,outcome,[9],inactive
same,outcome,[10],inactive
same,outcome,[11],inactive
same,AC50,[12],2.03 µM (active)
same,outcome,[13],inactive
same,outcome,[14],inactive
same,outcome,[15],inactive
CCCc1ccccc1,outcome,[19],inactive
same,outcome,[20],inactive
same,outcome,[17],inactive
same,outcome,[4],inactive
same,outcome,[5],inactive
same,outcome,[6],inactive
same,outcome,[7],inactive
same,outcome,[8],inactive
same,outcome,[10],inactive
same,outcome,[11],inactive
same,outcome,[12],inactive
same,outcome,[13],inactive
same,outcome,[14],inactive
same,outcome,[15],inactive
CCCCCCCCN(C)C,outcome,[19],inactive
same,outcome,[2],inactive
same,outcome,[17],inactive
same,outcome,[4],inactive
same,outcome,[5],inactive
same,outcome,[6],inactive
same,outcome,[7],inactive
same,outcome,[9],inactive
same,outcome,[10],inactive
same,outcome,[11],inactive
same,outcome,[12],inactive
same,outcome,[13],inactive
same,outcome,[14],inactive
same,outcome,[15],inactive
CCCCCCCCCCCCCCO,outcome,[2],inactive
same,outcome,[3],inactive
same,AC50,[5],168 µM (active)
same,outcome,[6],inactive
same,AC50,[7],179 µM (active)
same,AC50,[8],166 µM (active)
same,outcome,[18],inactive
same,outcome,[9],inactive
same,outcome,[10],inactive
same,outcome,[11],inactive
same,AC50,[12],36.6 µM (active)
same,AC50,[13],34.4 µM (active)
same,AC50,[14],32.8 µM (active)
same,AC50,[15],38.4 µM (active)
